In PMC5700166 one finds binding signal data, which are given here for ten sequences.

Where a chain is given by its changes, count along the chain named.

Holding throughout (assay): protein-binding microarray (PBM); PBM: ~300 nM protein, 6 mM HEPES pH 7.8, 80 mM KCl, 0.5 mM EDTA, 0.5 mM EGTA, 6% glycerol, 35 ng/ul poly-dIdC, 1% milk, 1 h, room temperature; Ap Aiptasia and Nv Nematostella (sea anemones) / Co Capsaspora / Aq Amphimedon (sponge) / Dm Drosophila / Hu human; RHD is the Rel homology domain; high values mean tight binding
Conditions in all cases: dsDNA, one strand shown

One experiment addresses T1, GST-Ap-NF-kB RHD (Exaiptasia pallida (Aiptasia), UniProt A0A913YAJ5 2-422).
T1 sequence: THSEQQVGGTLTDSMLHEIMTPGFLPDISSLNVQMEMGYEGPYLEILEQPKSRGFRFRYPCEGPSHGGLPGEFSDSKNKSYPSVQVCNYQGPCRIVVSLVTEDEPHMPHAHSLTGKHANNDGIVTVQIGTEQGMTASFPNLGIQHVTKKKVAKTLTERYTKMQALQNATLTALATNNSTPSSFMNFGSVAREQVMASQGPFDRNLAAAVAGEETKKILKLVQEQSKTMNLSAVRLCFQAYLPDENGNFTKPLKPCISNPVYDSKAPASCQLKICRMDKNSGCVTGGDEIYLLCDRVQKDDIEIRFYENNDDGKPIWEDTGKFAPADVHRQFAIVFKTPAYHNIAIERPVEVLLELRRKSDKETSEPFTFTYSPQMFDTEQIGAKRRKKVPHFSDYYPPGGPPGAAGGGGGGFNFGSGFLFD

Experiment [1] has as its target T2, GST-Nv-NF-kB (Cys allele) (Nematostella vectensis, UniProt E5G601 2-411).
T2 sequence: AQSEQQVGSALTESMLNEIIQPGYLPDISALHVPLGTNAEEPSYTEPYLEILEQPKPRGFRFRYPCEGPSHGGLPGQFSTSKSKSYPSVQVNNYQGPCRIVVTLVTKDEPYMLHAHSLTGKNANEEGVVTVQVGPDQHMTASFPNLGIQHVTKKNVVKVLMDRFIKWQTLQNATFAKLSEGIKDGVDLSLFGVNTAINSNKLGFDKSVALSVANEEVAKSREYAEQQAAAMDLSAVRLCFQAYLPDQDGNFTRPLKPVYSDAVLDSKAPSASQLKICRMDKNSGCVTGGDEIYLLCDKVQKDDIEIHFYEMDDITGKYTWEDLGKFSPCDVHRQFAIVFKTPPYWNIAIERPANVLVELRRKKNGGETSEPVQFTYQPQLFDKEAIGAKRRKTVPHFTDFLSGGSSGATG

The target in experiment [2] is T3, GST-Nv-NF-kB (Ser allele) (Nematostella vectensis, UniProt A7UNT2 2-411).
T3 sequence: T2 sequence with Q21R, C66S, S207N, E215Q, V217A, E225K, A268E, D399E

In a further experiment the target is T4, GST-Co-NF-kB (Capsaspora owczarzaki, UniProt F1ARL5 200-546).
T4 sequence: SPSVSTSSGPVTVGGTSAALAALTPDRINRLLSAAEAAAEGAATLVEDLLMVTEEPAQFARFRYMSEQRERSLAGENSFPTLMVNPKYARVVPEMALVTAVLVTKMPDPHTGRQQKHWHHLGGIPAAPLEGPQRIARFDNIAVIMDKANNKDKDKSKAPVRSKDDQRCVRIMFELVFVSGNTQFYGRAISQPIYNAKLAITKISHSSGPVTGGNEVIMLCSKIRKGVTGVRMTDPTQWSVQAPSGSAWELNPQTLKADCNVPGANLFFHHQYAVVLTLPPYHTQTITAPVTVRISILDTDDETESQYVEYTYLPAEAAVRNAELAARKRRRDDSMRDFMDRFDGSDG

In a further experiment the target is T5, GST-Dm-Relish (Drosophila melanogaster, UniProt Q94527 99-473).
T5 sequence: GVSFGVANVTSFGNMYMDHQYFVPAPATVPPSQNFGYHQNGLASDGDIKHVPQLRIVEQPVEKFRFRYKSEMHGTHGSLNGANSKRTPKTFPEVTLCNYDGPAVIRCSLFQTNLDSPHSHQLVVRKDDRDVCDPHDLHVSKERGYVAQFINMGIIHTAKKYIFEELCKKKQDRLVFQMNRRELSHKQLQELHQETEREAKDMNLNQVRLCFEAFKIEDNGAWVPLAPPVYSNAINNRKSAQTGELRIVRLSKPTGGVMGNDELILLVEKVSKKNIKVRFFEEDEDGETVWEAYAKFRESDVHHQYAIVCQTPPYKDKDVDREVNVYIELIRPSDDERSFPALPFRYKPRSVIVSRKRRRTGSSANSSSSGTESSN

For another experiment, the target named is T6, GST-Aq-NF-kB (Amphimedon queenslandica, UniProt A9Y5G7 2-389).
T6 sequence: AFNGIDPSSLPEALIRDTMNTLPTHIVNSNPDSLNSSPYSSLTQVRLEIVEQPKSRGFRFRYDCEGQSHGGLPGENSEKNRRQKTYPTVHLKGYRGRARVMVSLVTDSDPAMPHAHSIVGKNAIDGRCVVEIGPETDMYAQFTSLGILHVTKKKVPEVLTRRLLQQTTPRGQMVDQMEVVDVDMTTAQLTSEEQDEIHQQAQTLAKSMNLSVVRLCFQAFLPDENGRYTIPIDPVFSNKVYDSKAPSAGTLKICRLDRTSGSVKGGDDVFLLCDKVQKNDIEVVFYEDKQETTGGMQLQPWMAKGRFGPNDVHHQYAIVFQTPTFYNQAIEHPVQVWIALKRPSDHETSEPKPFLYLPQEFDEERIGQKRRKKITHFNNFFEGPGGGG

The next experiment concerns the target GST-Hu-p50 (Homo sapiens, UniProt P19838 7-356).

Chain of GST-Hu-p50 (P19838 7-356): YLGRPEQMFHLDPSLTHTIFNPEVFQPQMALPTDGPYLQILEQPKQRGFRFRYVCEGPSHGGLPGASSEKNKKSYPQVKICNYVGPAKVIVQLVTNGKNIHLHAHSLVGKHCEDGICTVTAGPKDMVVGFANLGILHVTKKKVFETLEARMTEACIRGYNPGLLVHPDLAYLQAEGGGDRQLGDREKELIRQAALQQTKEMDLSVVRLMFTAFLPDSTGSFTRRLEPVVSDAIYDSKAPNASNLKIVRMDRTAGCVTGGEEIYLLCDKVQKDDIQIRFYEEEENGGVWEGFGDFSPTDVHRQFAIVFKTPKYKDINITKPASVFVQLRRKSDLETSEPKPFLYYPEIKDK

For the sequence “CCGATTAACATCATTTTGGGGACTGATGTTAATCGGGTCTTGATTCGCTTGACGCTGCTG”, the binding signal with GST-Ap-NF-kB RHD was 2.93 z-score; in experiment [1] it was 3.66 z-score; in experiment [2], 3.16 z-score; with GST-Co-NF-kB it was 1.94 z-score; with GST-Dm-Relish, 1.4 z-score; in the experiment with GST-Aq-NF-kB it was 4.11 z-score. Moreover, the binding signal in the experiment with GST-Hu-p50 is 3.28 z-score.
As to “CCGATTAACATCAGGAATTACCCTGATGTTAATCGGGTCTTGATTCGCTTGACGCTGCTG”, the binding signal in the experiment with GST-Ap-NF-kB RHD came out at 4.56 z-score; in experiment [1], 7.58 z-score; in experiment [2] it was 4.97 z-score; with GST-Co-NF-kB, 2.62 z-score; in the experiment with GST-Dm-Relish, 6.61 z-score; with GST-Aq-NF-kB, 8.34 z-score. For the same sequence, the binding signal with GST-Hu-p50 came to 4.51 z-score.
With “CCGATTAACATCAGGGAAATCACTGATGTTAATCGGGTCTTGATTCGCTTGACGCTGCTG”, the binding signal with GST-Ap-NF-kB RHD stood at 3.41 z-score; in experiment [1] it was 4.78 z-score; in experiment [2], 4.63 z-score; with GST-Co-NF-kB, 2.62 z-score; in the experiment with GST-Dm-Relish it was 8.27 z-score; with GST-Aq-NF-kB, 5.99 z-score. The binding signal with GST-Hu-p50 came out at 4.18 z-score.
In the case of “CCGATTAACATCACAATCCCCCCTGATGTTAATCGGGTCTTGATTCGCTTGACGCTGCTG”, the binding signal with GST-Ap-NF-kB RHD came out at 8.13 z-score; in experiment [1] it was 5.61 z-score; in experiment [2], 6.37 z-score; in the experiment with GST-Co-NF-kB it was 5.89 z-score; with GST-Dm-Relish, 5.35 z-score; with GST-Aq-NF-kB, 5.25 z-score. This sequence yielded a binding signal with GST-Hu-p50 of 6.19 z-score.
Take “CCGATTAACATCAGGCAACCCCCTGATGTTAATCGGGTCTTGATTCGCTTGACGCTGCTG”: the binding signal with GST-Ap-NF-kB RHD was 5.96 z-score; in experiment [1], 3.96 z-score; in experiment [2], 3.97 z-score; with GST-Co-NF-kB, 2.03 z-score; with GST-Dm-Relish, 6.58 z-score; with GST-Aq-NF-kB it was 6.21 z-score. In the experiment with GST-Hu-p50, the binding signal was found to be 5.13 z-score.
Turning to “CCGATTAACATCAAGGGGGGTATTGATGTTAATCGGGTCTTGATTCGCTTGACGCTGCTG”, the binding signal came to 6 z-score with GST-Ap-NF-kB RHD; 4.4 z-score in experiment [1]; 3.99 z-score in experiment [2]; 4.22 z-score with GST-Co-NF-kB; 5.14 z-score with GST-Dm-Relish; 5.2 z-score with GST-Aq-NF-kB. The sequence also came in with a binding signal in the experiment with GST-Hu-p50 of 4.8 z-score.
As for “CCGATTAACATCAGGGACTACCCTGATGTTAATCGGGTCTTGATTCGCTTGACGCTGCTG”, the binding signal was 6.16 z-score in the experiment with GST-Ap-NF-kB RHD; 5.24 z-score in experiment [1]; 4.07 z-score in experiment [2]; 1.8 z-score with GST-Co-NF-kB; 7.1 z-score with GST-Dm-Relish; 7.57 z-score in the experiment with GST-Aq-NF-kB. Also, the binding signal with GST-Hu-p50 amounted to 4.13 z-score.
Take “CCGATTAACATCAGGGACTCCCCTGATGTTAATCGGGTCTTGATTCGCTTGACGCTGCTG”: the binding signal turned out to be 11.3 z-score with GST-Ap-NF-kB RHD; 9.16 z-score in experiment [1]; 7.65 z-score in experiment [2]; 4.68 z-score in the experiment with GST-Co-NF-kB; 10.3 z-score with GST-Dm-Relish; 9.57 z-score with GST-Aq-NF-kB. Besides, the binding signal with GST-Hu-p50 stood at 6.03 z-score.
Regarding “CCGATTAACATCACTTTTTCCCCTGATGTTAATCGGGTCTTGATTCGCTTGACGCTGCTG”, the binding signal is 6.12 z-score with GST-Ap-NF-kB RHD; 7.44 z-score in experiment [1]; 9.65 z-score in experiment [2]; 10.6 z-score in the experiment with GST-Co-NF-kB; 3.45 z-score with GST-Dm-Relish; 4.94 z-score with GST-Aq-NF-kB. This sequence also came in with a binding signal with GST-Hu-p50 of 5.64 z-score.
“CCGATTAACATCACATGGGAATCTGATGTTAATCGGGTCTTGATTCGCTTGACGCTGCTG”: the binding signal worked out at 1 z-score with GST-Ap-NF-kB RHD; 2.19 z-score in experiment [1]; 2.46 z-score in experiment [2]; 1.08 z-score with GST-Co-NF-kB; 1.82 z-score in the experiment with GST-Dm-Relish; 1.14 z-score with GST-Aq-NF-kB. Also, in the experiment with GST-Hu-p50, the binding signal was 1.59 z-score.
